36 compounds from PubChem BioAssay AID772 (SRMLSC, 2007) can be followed below.

Screen size: about 3,300 compounds; about 20 (0.6%) were called active. The sample holds actives, similar compounds and a random draw of the others, so the mix is not that of the screen.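 How the source made its calls: active means growth inhibition above 90%, meaning viable cell count cut by more than 90% versus vehicle controls; inactive means growth inhibition below 90%.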

The assay in a line: HT29 colon tumor cell growth inhibition, primary screen, imaging, high content imaging, 72 h, CellTiter-Glo (AID 772).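 On condensed nuclei: condensed means nuclear area below control median minus 1.5 SD.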 The settings on record: HCS imaging cell count, at 10 µM, stronger effect = higher value; for condensed nuclei: measured here: percent cells with condensed nuclei. For orientation: Cellular ATP, detected with luciferase, serves as a proxy for viable cell number.
Where [1] appears, read: measured here: ATP CellTiter-Glo viability.

As for `CCOC(=O)c1c(C)n(C)c2ccc(OC)c(NC(=O)CCN3CCSCC3)c12`, the growth inhibition is -24% (inactive) and the condensed nuclei was determined as 1.98%. Besides, the growth inhibition under setting [1] was -19.5%.
The matching figures for `O=C(NC1CCCCC1)N1CCSC1=Nc1ccccc1`: 54.8% (inactive), 9.09% and 12.5%.
For `CSc1nc2sc3c(c2c2nnnn12)CCCC3`, the growth inhibition is 37.7% (inactive) and the condensed nuclei was found to be 2.53%. Also, the growth inhibition under setting [1] is 9.47%.
Consider `COC(=O)[C@@H](N)Cc1ccc(O)cc1`, for which the growth inhibition is -11.9% (inactive) and the condensed nuclei was found to be 9.88%. The growth inhibition under setting [1] is 12.5%.
Turning to `O=C1CC(c2ccccc2)n2nc(NS(=O)(=O)c3ccccc3)nc2N1` (stereo not drawn), the growth inhibition is 6.12% (inactive) and the condensed nuclei is 5.04%. The growth inhibition under setting [1] was 25.8%.
In the case of `CO[C@H]1C[C@@H]2CC[C@@H](C)[C@@](O)(O2)C(=O)C(=O)N2CCCC[C@H]2C(=O)O[C@H]([C@H](C)C[C@@H]2CC[C@@H](O)[C@H](OC)C2)CC(=O)[C@H](C)C=C(C)[C@@H](O)[C@@H](OC)C(=O)[C@H](C)C[C@H](C)C=CC=CC=C1C`, the growth inhibition was 19.1% (inactive) and the condensed nuclei was determined as 2.81%. The growth inhibition under setting [1] was -4.98%.
Take `CCN(CC)Cc1cc(C(C)=O)ccc1OCC(C)C`: the growth inhibition is -17.7% (inactive) and the condensed nuclei was determined as 2.8%. Moreover, the growth inhibition under setting [1] turned out to be -47.7%.
For the compound `Cc1ccc(C2/C(=C(/O)c3cnn(-c4ccccc4)c3C)C(=O)C(=O)N2CCN2CCOCC2)o1` (stereo not drawn), the growth inhibition was -41.7% (inactive) and the condensed nuclei was determined as 5.65%. For the same compound, the growth inhibition under setting [1] came to -16.4%.
For the compound `Cc1cccc(OCC(=O)N2CCC(N3CCCCCC3)CC2)c1`, the growth inhibition was -20.3% (inactive) and the condensed nuclei stood at 13.8%. Under setting [1], the growth inhibition was -10.7%.
For `Cc1nc(NCCCO)c(C#N)c2c1COC(C)(C)C2`, the growth inhibition is 26.3% (inactive) and the condensed nuclei came to 5.86%. Also, under setting [1], the growth inhibition was -0.61%.
In the case of `c1ccc2c(c1)[nH]c1c(N3CCSCC3)ncnc12`, the growth inhibition was 57.2% (inactive) and the condensed nuclei was 5.16%. The growth inhibition under setting [1] came to 14.5%.
The matching figures for `COc1cc2nc(N3CCN(C(=O)C4CCCO4)CC3)nc(N)c2cc1OC` (stereo not drawn): -61.2% (inactive), 2.06% and -20.9%.
The matching figures for `CCN(CC)CCCC1(CN)OCCc2ccccc21` (stereo not drawn): -50.9% (inactive), 1.84% and -27.8%.
Regarding `CC(C)(C)C1=Nn2c(nnc2-c2ccccn2)SC1`, the growth inhibition was -24.5% (inactive) and the condensed nuclei worked out at 2.89%. The growth inhibition under setting [1] is -54.2%.
The matching figures for `OCCN(CCO)c1ncnc2c1sc1nc(N3CCOCC3)c3c(c12)CCCC3`: 49.2% (inactive), 17.2% and 92.5%.
For the compound `COc1ccc2[nH]c3c(N4CCN(Cc5ccc6c(c5)OCO6)CC4)ncnc3c2c1`, the growth inhibition is 20.7% (inactive) and the condensed nuclei is 1.08%. Moreover, the growth inhibition under setting [1] was determined as 21%.
In the case of `COc1ccc(CNc2oc(COc3ccc(Cl)cc3)nc2C#N)cc1`, the growth inhibition is 59% (inactive) and the condensed nuclei was determined as 24.8%. In addition, the growth inhibition under setting [1] is 54.4%.
The matching figures for `CCOc1ccc2nc(NC(NC(C)=O)(C(=O)OC)C(F)(F)F)sc2c1` (stereo not drawn): -16.9% (inactive), 3.93% and 18.6%.
`CCOC(=O)C1CCN(C(C)=C2C(=O)c3ccccc3C2=O)CC1`: the growth inhibition is -17.6% (inactive) and the condensed nuclei turned out to be 15.2%. Further, the growth inhibition under setting [1] was determined as -13.6%.
Regarding `CCN(CC)CCN1C(=O)C(O)=C(C(=O)c2cccs2)C1c1ccccn1` (stereo not drawn), the growth inhibition was -42% (inactive) and the condensed nuclei was 3.64%. Also, the growth inhibition under setting [1] is -45.7%.
For `CCCOc1ccc(CSC(CC(=O)O)C(=O)O)cc1` (stereo not drawn), the growth inhibition is -29% (inactive) and the condensed nuclei is 0.98%. Besides, under setting [1], the growth inhibition was -72.1%.
As for `Fc1ccccc1-c1nc(NCCCN2CCOCC2)c2ccccc2n1`, the growth inhibition was 92.5% (active) and the condensed nuclei stood at 14.3%. In addition, under setting [1], the growth inhibition amounted to 79%.
As to `Clc1ccc(-n2ncc3c(NCc4ccco4)ncnc32)cc1`, the growth inhibition is 90.8% (active) and the condensed nuclei amounted to 40%. Besides, the growth inhibition under setting [1] is 93.7%.
On the same counts, the results for `CCCCCSc1nc(N2CCOCC2)c2c(c1C#N)CC(C)(C)OC2` are 69.6% (inactive), 29.7% and 74.9%.
Regarding `CCN(CC)c1ccc2cc(-c3nnc(-c4ccncc4)o3)c(=O)oc2c1`, the growth inhibition is 99.1% (active) and the condensed nuclei amounted to 4.75%. Under setting [1], the growth inhibition stood at -9.72%.
The matching figures for `N/C(CCN1CCCCC1)=N/O`: 20.8% (inactive), 6.52% and 13.8%.
As for `CN1CCCN=C1COC(=O)C(O)(c1ccccc1)C1CCCCC1` (stereo not drawn), the growth inhibition was -62.6% (inactive) and the condensed nuclei was 2.98%. In addition, the growth inhibition under setting [1] was -21.5%.
Regarding `Cn1cc(Cl)nc1C(O)c1ccccc1` (stereo not drawn), the growth inhibition is -111% (inactive) and the condensed nuclei came out at 2.87%. Besides, the growth inhibition under setting [1] worked out at -43.7%.
For the compound `CCCCOC(=O)c1ccc(NC(=O)CSc2nncn2C)cc1`, the growth inhibition was 11.7% (inactive) and the condensed nuclei was found to be 2.84%. Moreover, the growth inhibition under setting [1] came out at -49.6%.
Consider `CC(C)N=c1cc2n(-c3ccc(Cl)cc3)c3ccccc3nc-2cc1Nc1ccc(Cl)cc1`, for which the growth inhibition was 39.7% (inactive) and the condensed nuclei was determined as 30.8%. Further, the growth inhibition under setting [1] is 87%.
`COn1c(SC2CCCCC2)nc2ccccc2c1=O`: the growth inhibition was 52.3% (inactive) and the condensed nuclei is 12.3%. In addition, the growth inhibition under setting [1] was 29.2%.
For `Cc1nnc(C)n1/N=C/c1cccn1C`, the growth inhibition is -26.9% (inactive) and the condensed nuclei amounted to 2.68%. Also, under setting [1], the growth inhibition was -16.7%.
As for `CCOC(=O)C1=C(N)n2c(s/c(=C\c3ccco3)c2=O)=C(C(=O)OC(C)C)C1c1ccco1` (stereo not drawn), the growth inhibition was 50% (inactive) and the condensed nuclei turned out to be 23.3%. Under setting [1], the growth inhibition stood at -8.27%.
Turning to `CCOC(=O)c1ccc(NC(=O)CCC(CC)C(=O)O)cc1` (stereo not drawn), the growth inhibition is -26.9% (inactive) and the condensed nuclei amounted to 2.9%. For the same compound, the growth inhibition under setting [1] was -22.9%.
Consider `O=C(NC1CCS(=O)(=O)C1)N1CCCCC1` (stereo not drawn), for which the growth inhibition was 28.2% (inactive) and the condensed nuclei was 9.88%. Besides, under setting [1], the growth inhibition is 4.61%.
Turning to `Cc1cc(=O)oc(C)c1C(=O)NCCC1=CCCCC1`, the growth inhibition was 26.9% (inactive) and the condensed nuclei is 17.3%. Besides, the growth inhibition under setting [1] was 32.2%.
